What all share (assay): BK channel mutant inhibitors and activators – cell-based, U2OS BacMam, thallium flux, beta subunits, selectivity assay, profiling panel (AID 1259406);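 note: initial slope of Thallos dye fluorescence rise after thallium is added; log ratio against the mean of 0.3% DMSO vehicle wells on the same plate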
In one assay the test system is F380Y. The following applies: U2OS BacMam BK variants, at 30 µM.
The next assay relates to F380Y/beta1. The note with it: U2OS BacMam BK variants, at 30 µM.
Another assay has as its system F380Y/beta2Delta. The following applies: U2OS BacMam BK variants, at 30 µM.
A further assay deals with F380Y/beta4. The note with it: U2OS BacMam BK variants, at 30 µM.
The target in assay [1] is Calcium-activated potassium channel subunit alpha-1 (Homo sapiens) + Leucine-rich repeat-containing protein 26 (Homo sapiens) (UniProt Q12791+Q2I0M4). The note with it: U2OS BacMam BK variants, F380Y/Slo1WT/gamma1, at 30 µM.
Another assay deals with R275C. The note with it: U2OS BacMam BK variants, at 30 µM.
The test system of another assay is R275C/beta1. The following applies: U2OS BacMam BK variants, at 30 µM.
For another assay, the system named is R275C/beta2Delta. The following applies: U2OS BacMam BK variants, at 30 µM.
In another assay the test system is R275C/beta4. The note with it: U2OS BacMam BK variants, at 30 µM.
The subject of another assay is R275C/Slo1WT/beta2. The note with it: U2OS BacMam BK variants, at 30 µM.

SMILES strings stand for the structures. Unmarked numbers belong to inactive results. Activity calls are given as the source filed them.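 Rule for the calls: active = thallium flux through the channel raised or lowered by more than 3 SD from vehicle-only wells, actives on both sides; inactive = the rest.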

Calcium-activated potassium channel subunit alpha-1 (Homo sapiens) + Leucine-rich repeat-containing protein 26 (Homo sapiens), sequence (Q2I0M4 whole entry, looked up, one chain of several): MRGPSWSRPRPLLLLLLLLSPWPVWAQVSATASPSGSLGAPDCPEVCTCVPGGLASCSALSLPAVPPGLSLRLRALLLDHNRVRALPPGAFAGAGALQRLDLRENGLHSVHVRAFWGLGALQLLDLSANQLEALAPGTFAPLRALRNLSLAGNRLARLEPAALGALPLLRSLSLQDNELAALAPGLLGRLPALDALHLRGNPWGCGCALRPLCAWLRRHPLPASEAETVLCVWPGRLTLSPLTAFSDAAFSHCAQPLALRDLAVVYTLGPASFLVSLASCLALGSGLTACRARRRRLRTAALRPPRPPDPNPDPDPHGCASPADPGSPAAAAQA

As for `COC(=O)c1cnn(C(=O)Nc2c(C)cccc2C)c1C(OC)OC`, the log fold change Tl+ flux is -0.0549 with F380Y; -0.00196 with F380Y/beta1; -0.0264 in the assay with F380Y/beta2Delta; -0.029 in the assay on F380Y/beta4; 0.033 in [1]; 0.02 in the assay with R275C. Further, the log fold change Tl+ flux was -0.0504 in the assay on R275C/beta1, -0.0443 in the assay with R275C/beta2Delta, 0.00703 in the assay on R275C/beta4 and 0.00968 with R275C/Slo1WT/beta2.

For the compound `Cc1cc2c(NC(=O)c3ccccc3C(=O)O)cccc2nn1`, the log fold change Tl+ flux is -0.0132 in the assay on F380Y; 0.714 (active) in the assay with F380Y/beta1; -0.0393 in the assay on F380Y/beta2Delta; 0.0303 in the assay on F380Y/beta4; 0.0158 in [1]; 0.0158 with R275C. In addition, the log fold change Tl+ flux is -0.0051 in the assay with R275C/beta1, -0.00027 in the assay on R275C/beta2Delta, -0.0138 with R275C/beta4 and -0.00217 in the assay on R275C/Slo1WT/beta2.

On to `O=C(NC1CCSC1)c1ccccc1NS(=O)(=O)c1ccccc1` (stereo not given), for which the log fold change Tl+ flux in the assay with F380Y was -0.000365; in the assay with F380Y/beta1, -0.00386; in the assay on F380Y/beta2Delta, -0.00638; in the assay on F380Y/beta4, 0.00736; in assay [1] it was -0.0334; in the assay with R275C, -0.153 (active). Further, the log fold change Tl+ flux in the assay on R275C/beta1 is -0.151 (active); in the assay with R275C/beta2Delta, -0.158 (active); with R275C/beta4 it was -0.0828 (active); in the assay with R275C/Slo1WT/beta2 it was -0.0155.

On to `CCOC(=O)C1CCC(C(=O)OCC)N1C(=O)Nc1ccc(Cl)cc1` (stereo not given), for which the log fold change Tl+ flux in the assay on F380Y is 0.046; in the assay on F380Y/beta1, 0.00842; in the assay on F380Y/beta2Delta it was 0.0313; with F380Y/beta4, -0.0525; in assay [1], -0.0039; in the assay with R275C, 0.0639. The log fold change Tl+ flux in the assay on R275C/beta1 is 0.0271; in the assay with R275C/beta2Delta it was 0.0385; in the assay with R275C/beta4, 0.0217; with R275C/Slo1WT/beta2 it was -0.00903.

As to `CC(=O)N(C(C)=O)c1ccc2c3c(cccc13)CC2`, the log fold change Tl+ flux is 0.051 in the assay with F380Y; -0.00187 in the assay with F380Y/beta1; -0.0119 in the assay on F380Y/beta2Delta; -0.0487 in the assay on F380Y/beta4; -0.0226 in assay [1]; 0.0133 with R275C. Also, the log fold change Tl+ flux in the assay on R275C/beta1 is 0.0421; in the assay on R275C/beta2Delta, -0.00855; in the assay with R275C/beta4, 0.0484; with R275C/Slo1WT/beta2, 0.0138.

For `N#Cc1ccc(NCCc2ccccn2)c([N+](=O)[O-])c1`, the log fold change Tl+ flux was 0.00452 with F380Y; -0.0335 in the assay with F380Y/beta1; -0.0123 with F380Y/beta2Delta; -0.0514 with F380Y/beta4; -0.00295 in assay [1]; -0.00307 in the assay with R275C. The log fold change Tl+ flux with R275C/beta1 was -0.0352; in the assay on R275C/beta2Delta it was -0.049; in the assay on R275C/beta4, 0.0115; in the assay on R275C/Slo1WT/beta2 it was 0.0168.

As for `Cc1ccccc1C=C1N=C(c2ccccc2)OC1=O`, the log fold change Tl+ flux was -0.012 in the assay with F380Y; 0.0199 with F380Y/beta1; 0.0497 in the assay on F380Y/beta2Delta; -0.0336 in the assay on F380Y/beta4; -0.00351 in [1]; -0.000743 with R275C. Also, the log fold change Tl+ flux in the assay on R275C/beta1 is 0.036; in the assay with R275C/beta2Delta it was 0.0102; in the assay on R275C/beta4, 0.00185; in the assay with R275C/Slo1WT/beta2 it was 0.0353.

`CC(=O)C(=CN(C)C)Sc1ccc(Cl)cc1`: the log fold change Tl+ flux in the assay with F380Y was 0.0299; with F380Y/beta1 it was -0.000152; in the assay on F380Y/beta2Delta, 0.00502; with F380Y/beta4, 0.000556; in [1], 0.0115; with R275C, 0.0269. In addition, the log fold change Tl+ flux in the assay with R275C/beta1 was 0.0366; in the assay with R275C/beta2Delta, 0.0244; in the assay on R275C/beta4, 0.0484; in the assay on R275C/Slo1WT/beta2, -0.0118.

As for `O=C(CC1SC(=NC2CC3C=CC2C3)NC1=O)Nc1ccccc1Cl` (stereo not given), the log fold change Tl+ flux in the assay on F380Y was 0.0694; in the assay with F380Y/beta1, 0.0502; with F380Y/beta2Delta, 0.0241; in the assay with F380Y/beta4 it was -0.0131; in assay [1], -0.0156; with R275C, 0.0384. The log fold change Tl+ flux in the assay with R275C/beta1 is 0.0688; with R275C/beta2Delta, 0.032; in the assay on R275C/beta4 it was 0.0398; in the assay on R275C/Slo1WT/beta2 it was -0.0439.

With `Cn1cnc2cccc(F)c2c1=N`, the log fold change Tl+ flux with F380Y is -0.0259; with F380Y/beta1 it was 0.000586; with F380Y/beta2Delta it was -0.0156; in the assay with F380Y/beta4, 0.0474; in assay [1], 0.038; in the assay with R275C, 0.0169. For the same compound, the log fold change Tl+ flux in the assay with R275C/beta1 is 0.0241; with R275C/beta2Delta, -0.00275; in the assay with R275C/beta4, 0.00326; in the assay on R275C/Slo1WT/beta2, 0.0172.

In the case of `CC(=O)OCC(OC(C)=O)C(OC(C)=O)C(OC(C)=O)C(C#N)OC(C)=O` (stereo not given), the log fold change Tl+ flux in the assay with F380Y is 0.0435; in the assay with F380Y/beta1, -0.00373; in the assay on F380Y/beta2Delta, 0.0398; in the assay on F380Y/beta4, 0.0383; in assay [1], -0.00671; with R275C it was -0.00122. Also, the log fold change Tl+ flux in the assay with R275C/beta1 was -0.0156; in the assay on R275C/beta2Delta it was 0.0587; in the assay with R275C/beta4, -0.0186; in the assay with R275C/Slo1WT/beta2, -0.0705.

On to `COC(=O)c1sc(-c2ccc(Cl)cc2)cc1NC(=O)c1ccc2nsnc2c1`, for which the log fold change Tl+ flux in the assay on F380Y is 0.0226; with F380Y/beta1, 0.0354; in the assay with F380Y/beta2Delta it was 0.0206; in the assay with F380Y/beta4 it was 0.0283; in assay [1], 0.00872; with R275C it was 0.0185. The log fold change Tl+ flux in the assay with R275C/beta1 was -0.00968; in the assay with R275C/beta2Delta it was -0.0231; in the assay on R275C/beta4, -0.00956; with R275C/Slo1WT/beta2 it was 0.0403.

Turning to `COC(OC)c1ccc(C#N)c(SC)n1`, the log fold change Tl+ flux in the assay with F380Y is 0.0176; in the assay with F380Y/beta1 it was -0.0051; with F380Y/beta2Delta, 0.00992; in the assay with F380Y/beta4 it was 0.0407; in [1], -0.00294; with R275C it was -0.0258. Also, the log fold change Tl+ flux with R275C/beta1 is -0.00195; in the assay with R275C/beta2Delta, 0.0434; in the assay on R275C/beta4, -0.0479; in the assay on R275C/Slo1WT/beta2, -0.0163.

The record behind these values is PubChem BioAssay.
